This passage reports Potency and activity, negative = inhibition results from PubChem BioAssay AID504332 (National Center for Advancing Translational Sciences (NCATS), 2011).

The campaign covered roughly 350,000 compounds. About 31,000 (8.9%) were called active. Inconclusive results (about 15%) are left out. The entries come from a sample that favours actives as a whole. A call without a number means that no potency is given here. A number with no mark means an inactive call. Calls come from the whole dose curve; as a rule, active = well fitted inhibition curve with a large enough effect; inconclusive = small, poorly fitted or top-dose-only effect; inactive = no such curve, though single readings can be large or run the other way.
Potency is the fitted concentration of half-maximal effect.

Sequence of Histone-lysine N-methyltransferase EHMT2 (Homo sapiens) (Q96KQ7 913-1193 limits assumed): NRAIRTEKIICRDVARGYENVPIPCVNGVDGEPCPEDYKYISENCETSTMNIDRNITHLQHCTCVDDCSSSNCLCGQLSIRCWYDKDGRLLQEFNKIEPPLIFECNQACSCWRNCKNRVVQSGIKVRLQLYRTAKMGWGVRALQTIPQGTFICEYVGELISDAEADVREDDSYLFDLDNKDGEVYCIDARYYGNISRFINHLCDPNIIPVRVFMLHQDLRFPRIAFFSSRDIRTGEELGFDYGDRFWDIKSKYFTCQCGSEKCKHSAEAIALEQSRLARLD

This assay has as its target Histone-lysine N-methyltransferase EHMT2 (Homo sapiens) (UniProt Q96KQ7). The assay is described as follows: qHTS Assay for Inhibitors of Histone Lysine Methyltransferase G9a. Note: nearly all actives have a fitted effect of over 75% in size. Particulars: G9a H3K9 monomethylation, AlphaScreen, 2 h; series mostly up to 59 µM. An excerpt:
Methylated lysines, on the N-terminal tails of histone proteins serve as epigenetic markers to recruit factors that can then modify local chromatin structure to lead to functional consequences. G9a and other members of the SUV39 family of the SET domain-containing superfamily of histone lysine methyltransferases (HMT) have been identified to specifically methylate Lys9 of histone H3 (H3K9). G9a catalyzes the mono- and di-methylation of H3K9 in mammalian euchromatic regions, where the resulting H3K9me2 is indicative of transcriptional repression. […] The inhibition of G9a will result in transcriptional activation and work synergistically with DNA methyltransferase and histone deacetylase inhibitors, to kill cancer cells. This qHTS assay for identification of G9a inhibitors is a chemiluminescence based AlphaScreen (PerkinElmer). Methylation of biotinylated-histone peptide is measured through specific antibody-based detection, in conjunction with streptavidin-coated donor and anti-IgG antibody-coated acceptor beads. The method is particularly well suited for detection of inhibitors acting by the desired histone peptide competitive mechanism and is applicable to testing other HMTs. Although AlphaScreen has significant advantages with its utility in a variety of epigenetic target assays, the primary screening data provided in this deposition should be used with caution due to the prevalence of screening artifacts. An AlphaScreen counterscreen is highly recommended to be run against any putative actives to eliminate non specific artifacts. Alternatively, one can use other AlphaScreen assays in PubChem to filter out promiscuous hits. Quinn et al. A chemiluminescence-based method for identification of histone lysine methyltransferase inhibitors. Mol Biosyst 6(5): 782-8. 2010. PMID: 20567762 [2] Baell,Holloway. New substructure filters for removal of pan assay interference compounds (PAINS) from screening libraries and for their exclusion in bioassays. J Med Chem. 53(7):2719-40. 2010. PMID: 20131845 NIH Molecular Libraries Probe Production Network [MLPCN] NIH Chemical Genomics Center [NCGC] Structural Genomics Consortium (SGC) NIH Grant: 5U54 MH084681-02
To each well of a 1,536w plate, 2ul of HMT enzyme (final 20nM) were added, using a nanoliter dispenser. The G9a- and GLP-inhibitor BIX-01294 (CID: 25150857) are used as an intraplate control, with a 16-point titration in duplicate. A Kalypsys pin-tool transferred 23nl of library compound solution in DMSO to each well. Following a 15 min incubation of enzyme with compounds at room temperature, 1ul mixture of b-H3K9 peptide substrate (final 500nM) and SAM cofactor (final 20uM) were added. Reactions were allowed to proceed at room temperature for 2 hours. Methylated b-H3K9 peptide product was detected with 0.5 ug/mL rabbit polyclonal anti-monomethyl histone H3K9 antibody (Abcam Inc., Cambridge, MA) and 20 ug/mL each streptavidin-coated donor and anti-rabbit IgG acceptor AlphaScreen beads. Antibody and beads were added in a 1ul dispense, for a final volume of 4ul, and plates were incubated, protected from the light, for 10 min at room temperature. Microplates were then read on an EnVision multilabel plate reader using the 1,536 plate HTS AlphaScreen aperture (excitation time 80 ms, measurement time 240 ms).
On to `Cc1ccc(C2=NN(C(=O)COc3ncnc4ccccc34)C(c3ccco3)C2)cc1` (configuration not stated), for which the Potency entry was “inactive”. As for `Cc1c(C(=O)OCC(=O)N2CCCC2=O)oc2ccccc12`, the Potency entry was “inactive”. For `Cc1cccc(CSc2nc3ccncc3n2CC(=O)N(C)C2CCCCC2)c1`, the Potency result is “inactive”. As to `Cc1ccc(C)c(NC(CC(=O)c2ccccc2)C(=O)OCC(=O)c2cccs2)c1` (configuration not stated), the Potency was 28.2 µM (active). In the case of `Cc1ccc(CNS(=O)(=O)CCNC(=O)c2ccccc2)cc1`, the Potency result was “inactive”. Take `COc1ccc(C2Sc3ccccc3NC3=C2C(=O)c2ccccc23)c(OC)c1OC` (configuration not stated): the Potency was 11.2 µM (active).

For `COc1ccc(N2CCN(Cc3nnc(-c4ccccc4)o3)CC2)cc1`, the Potency was 35.5 µM (active). The same measure, in the same setting: then `Cc1cc(C)c2sc(NC(=O)c3ccc(S(=O)(=O)N4CCCC4)cc3)nc2c1`, with “inactive”; and `CCCn1c(C2CCCN2c2nc(-c3ccc(C)cc3)cs2)nc2cc(Cl)c(N3CCCCC3)cc21` (configuration not stated), with “inactive”; and `O=C(N/N=C/c1cc([N+](=O)[O-])ccc1O)/C(=C\c1cccs1)NC(=O)c1ccccc1`, with “inactive”. Same read-out and setting: the entry for `CCOc1ccc(NC(=O)Cn2c(C)ccc(C#N)c2=O)cc1` is “inactive”. On to `Cc1ccc(Nc2nnc(-c3ccc(C)c(S(=O)(=O)N4CCCCC4)c3)c3ccccc23)cc1`, for which the Potency entry is “inactive”. For `CSc1ccccc1NC(=O)C(C)N1C(=O)c2ccccc2S1(=O)=O` (configuration not stated), the Potency entry was “inactive”. Still for that read-out and setting: the entry for `Cc1cccc(C)c1NC(=O)CSc1nc2c([nH]1)c(=O)n(C)c(=O)n2C` is “inactive”; for `CCOc1ccc(CCNC(=O)CCc2nnc3ccc(N4CCCC4)nn23)cc1OCC` it is “inactive”.

In the case of `O=C(CN1C(=O)S/C(=C\c2ccccc2Cl)C1=O)NC1C=CS(=O)(=O)C1` (configuration not stated), the Potency result is “inactive”. With `O=[N+]([O-])c1ccc(NCCCN2CCOCC2)c(Cl)c1`, the activity, negative = inhibition is 20.5% [at 2.33 µM]. As for `CN(CC(=O)NCc1ccc2c(c1)OCO2)CC(=O)Nc1ccc(F)c(F)c1F`, the activity, negative = inhibition is 2.14% [at 12.7 µM]. Take `CCc1ccc(NC(=O)c2cc(S(=O)(=O)N3CCCC(C)C3)cn2C)cc1` (configuration not stated): the Potency result is “inactive”.

For `CCCCN(C(=O)C1=NN(c2cc(C)ccc2C)C(=O)CC1)c1c(N)n(CCC)c(=O)[nH]c1=O`, the activity, negative = inhibition was -9.41% [at 12.7 µM].

In the case of `O=C(N/N=C/c1cccc(OCc2ccccc2)c1)c1ccc(Br)o1`, the Potency result was “inactive”. Regarding `CCCC1(C(=O)OCC)NC(c2ccc(N(C)C)cc2)C2C(=O)N(c3ccc4c(c3)OCCO4)C(=O)C21` (configuration not stated), the Potency was 8.91 µM (active). For `CCCCOc1ccc(Cn2c(=O)oc3ccc(C)cc32)cc1OC`, the Potency result is “inactive”. On the same count and under the same terms, then `Cc1onc(-c2ccccc2)c1C(=O)Nc1ccccc1C#N`, with “inactive”; and `COc1cc2c(cc1OC)C(c1ccc(C)o1)CC(=O)N2` (configuration not stated), with 20 µM (active). As to `Cc1ccc(C2=N/C(=C\c3ccc(OS(=O)(=O)c4ccc(C)cc4)cc3)C(=O)O2)cc1`, the Potency result was “inactive”.

In the case of `O=C(Nc1ccc(-c2nc3cc(NC(=O)c4ccccc4Cl)ccc3o2)cc1)c1ccccc1Cl`, the Potency result was “inactive”. The same measure, in the same setting: the entry for `Cc1cc(C)cc(NS(=O)(=O)c2cc3c(cc2C)NC(=O)CO3)c1` is “inactive”; for `CCOC(=O)C1CCN(Cc2ccc(-c3ccccc3)cc2)CC1` it is 28.2 µM (active). On to `O=C(Nc1ccccc1)c1cc2ccccc2[nH]1`, for which the Potency result is “inactive”. `C=CCn1c(COc2ccccc2)nnc1SCC(=O)NCC(=O)OCC`: the Potency entry was “inactive”. The same measure, in the same setting: the entry for `O=C(COC(=O)c1ccccc1)Nc1cccc(S(=O)(=O)N2CCOCC2)c1` is “inactive”. Take `CCCCn1c(SCC(=O)NCCc2ccc(OC)c(OC)c2)nc2c1c(=O)n(C)c(=O)n2C`: the Potency entry is “inactive”. As for `CC(=O)NC(c1cccs1)c1cc(Br)c2cccnc2c1O` (configuration not stated), the activity, negative = inhibition was 7.81% [at 12.7 µM].

For `CC(C)c1ccc(NC(=S)NNc2ccc(Cl)c(C(=O)O)c2)cc1`, the Potency was 10 µM (active). On to `CCOc1ccc(CCNC(=O)c2csc3c2CCCCC3)cc1`, for which the Potency result was “inactive”. Still for that read-out and setting: the entry for `COc1cccc(Cn2c(CNS(=O)(=O)c3ccc(Cl)s3)nc3cccnc32)c1` is “inactive”; for `Cn1c(=O)n(C)c2cc(C(=O)Nc3ccc4c(c3)OCO4)ccc21` it is “inactive”.

`CC(C)[C@@H]1COC(c2cccc(C3=N[C@H](C(C)C)CO3)c2)=N1`: the activity, negative = inhibition was 55% [at 102 µM]. For `O=C(NCC(c1cccnc1)N1CCc2ccccc21)c1cccc(C(F)(F)F)c1` (configuration not stated), the Potency entry was “inactive”.

In the case of `CCOC(=O)c1ccc(Nc2cc(C)nc3nc(C)nn23)cc1`, the Potency is 79.4 µM (active). As to `Cc1cc2c(=O)n(CC(=O)NCC(=O)Nc3ccc(C(C)C)cc3)cnc2s1`, the activity, negative = inhibition was 12.3% [at 102 µM]. As for `CC(C)c1ccc(NC(=O)c2ccc3c(O)c(S(=O)(=O)c4ccccc4)c(=O)[nH]c3c2)cc1`, the Potency entry was “inactive”. In the case of `Cc1ccc(S(=O)(=O)N2CCN(C(=O)CCC(=O)NC3CCCc4ccccc43)CC2)cc1` (configuration not stated), the activity, negative = inhibition is -0.0182% [at 102 µM]. For the molecule `COc1cccc(CNC(=O)CCc2nc(-c3ccc(C)cc3)no2)c1`, the Potency result was “inactive”.

For the molecule `CCOC(=O)c1cc(-c2ccccc2)n(CCC(=O)Nc2ccccc2CC)c1C`, the Potency result was “inactive”.

As for `CC(C)(C)OC(=O)N/N=C/c1cn(-c2ccccc2)nc1-c1cccnc1`, the activity, negative = inhibition is 3.66% [at 102 µM].
